# Measurements taken from the supplement of paper PMC4466140.
# Molecular target: AgAbp1
# Assay: SPOT peptide array binding signal intensity (averaged, normalized) (arbitrary units (background-subtracted, floor 0; scale differs between SH3 domains)); higher = stronger binding of the SH3 domain to the peptide
# How it was run: (§1)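 Binding signal refers to normalized, background-subtracted spot intensity averaged over replicates, expressed in arbitrary units that differ between domains. GST-fused SH3 domains from four yeast species were incubated at 10 μg/ml overnight at 4°C on cellulose membranes of synthetic 15-mer peptides with cysteines replaced by serines. Bound protein was detected with anti-GST antibody, an HRP anti-mouse secondary and luminol, and quantified with Genespotter.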
row,Binder,SPOT peptide array binding signal intensity
1,VQPTAAPATPPRHIS,≤ 0

# Molecular target: AgBbc1
# Assay: as above
# How it was run: as §1
row,Binder,SPOT peptide array binding signal intensity
1,VQPTAAPATPPRHIS,≤ 0

# Molecular target: AgBem1-D1
# Assay: as above
# How it was run: as §1
row,Binder,SPOT peptide array binding signal intensity
1,VQPTAAPATPPRHIS,≤ 0

# Molecular target: AgBzz1-D1
# Assay: as above
# How it was run: as §1
row,Binder,SPOT peptide array binding signal intensity
1,VQPTAAPATPPRHIS,≤ 0

# Molecular target: AgBzz1-D2
# Assay: as above
# How it was run: as §1
row,Binder,SPOT peptide array binding signal intensity
1,VQPTAAPATPPRHIS,≤ 0

# Molecular target: AgCyk3
# Assay: as above
# How it was run: as §1
row,Binder,SPOT peptide array binding signal intensity
1,VQPTAAPATPPRHIS,≤ 0

# Molecular target: AgFus1
# Assay: as above
# How it was run: as §1
row,Binder,SPOT peptide array binding signal intensity
1,VQPTAAPATPPRHIS,≤ 0

# Molecular target: AgHof1
# Assay: as above
# How it was run: as §1
row,Binder,SPOT peptide array binding signal intensity
1,VQPTAAPATPPRHIS,≤ 0

# Molecular target: AgHse1
# Assay: as above
# How it was run: as §1
row,Binder,SPOT peptide array binding signal intensity
1,VQPTAAPATPPRHIS,5.5

# Molecular target: AgLsb1
# Assay: as above
# How it was run: as §1
row,Binder,SPOT peptide array binding signal intensity
1,VQPTAAPATPPRHIS,8

# Molecular target: AgLsb4
# Assay: as above
# How it was run: as §1
row,Binder,SPOT peptide array binding signal intensity
1,VQPTAAPATPPRHIS,964

# Molecular target: AgMyo5
# Assay: as above
# How it was run: as §1
row,Binder,SPOT peptide array binding signal intensity
1,VQPTAAPATPPRHIS,≤ 0

# Molecular target: AgNbp2
# Assay: as above
# How it was run: as §1
row,Binder,SPOT peptide array binding signal intensity
1,VQPTAAPATPPRHIS,≤ 0

# Molecular target: AgRvs167
# Assay: as above
# How it was run: as §1
row,Binder,SPOT peptide array binding signal intensity
1,VQPTAAPATPPRHIS,43.6

# Molecular target: AgSho1
# Assay: as above
# How it was run: as §1
row,Binder,SPOT peptide array binding signal intensity
1,VQPTAAPATPPRHIS,≤ 0

# Molecular target: AgSla1-D1-D2
# Assay: as above
# How it was run: as §1
row,Binder,SPOT peptide array binding signal intensity
1,VQPTAAPATPPRHIS,≤ 0

# Molecular target: AgSla1-D3
# Assay: as above
# How it was run: as §1
row,Binder,SPOT peptide array binding signal intensity
1,VQPTAAPATPPRHIS,≤ 0

# Molecular target: CaAbp1-D1
# Assay: as above
# How it was run: as §1
row,Binder,SPOT peptide array binding signal intensity
1,VQPTAAPATPPRHIS,≤ 0

# Molecular target: CaAbp1-D2
# Assay: as above
# How it was run: as §1
row,Binder,SPOT peptide array binding signal intensity
1,VQPTAAPATPPRHIS,≤ 0

# Molecular target: CaBbc1
# Assay: as above
# How it was run: as §1
row,Binder,SPOT peptide array binding signal intensity
1,VQPTAAPATPPRHIS,78.6

# Molecular target: CaBem1-D1
# Assay: as above
# How it was run: as §1
row,Binder,SPOT peptide array binding signal intensity
1,VQPTAAPATPPRHIS,5

# Molecular target: CaBzz1-D1
# Assay: as above
# How it was run: as §1
row,Binder,SPOT peptide array binding signal intensity
1,VQPTAAPATPPRHIS,≤ 0

# Molecular target: CaBzz1-D2
# Assay: as above
# How it was run: as §1
row,Binder,SPOT peptide array binding signal intensity
1,VQPTAAPATPPRHIS,≤ 0

# Molecular target: CaCyk3
# Assay: as above
# How it was run: as §1
row,Binder,SPOT peptide array binding signal intensity
1,VQPTAAPATPPRHIS,≤ 0

# Molecular target: CaFus1
# Assay: as above
# How it was run: as §1
row,Binder,SPOT peptide array binding signal intensity
1,VQPTAAPATPPRHIS,≤ 0

# Molecular target: CaHof1
# Assay: as above
# How it was run: as §1
row,Binder,SPOT peptide array binding signal intensity
1,VQPTAAPATPPRHIS,≤ 0

# Molecular target: CaHse1
# Assay: as above
# How it was run: as §1
row,Binder,SPOT peptide array binding signal intensity
1,VQPTAAPATPPRHIS,5.25

# Molecular target: CaLsb1
# Assay: as above
# How it was run: as §1
row,Binder,SPOT peptide array binding signal intensity
1,VQPTAAPATPPRHIS,≤ 0

# Molecular target: CaLsb4
# Assay: as above
# How it was run: as §1
row,Binder,SPOT peptide array binding signal intensity
1,VQPTAAPATPPRHIS,2000

# Molecular target: CaMyo5
# Assay: as above
# How it was run: as §1
row,Binder,SPOT peptide array binding signal intensity
1,VQPTAAPATPPRHIS,≤ 0

# Molecular target: CaNbp2
# Assay: as above
# How it was run: as §1
row,Binder,SPOT peptide array binding signal intensity
1,VQPTAAPATPPRHIS,≤ 0

# Molecular target: CaRvs167
# Assay: as above
# How it was run: as §1
row,Binder,SPOT peptide array binding signal intensity
1,VQPTAAPATPPRHIS,462

# Molecular target: CaRvs167-3
# Assay: as above
# How it was run: as §1
row,Binder,SPOT peptide array binding signal intensity
1,VQPTAAPATPPRHIS,≤ 0

# Molecular target: CaSho1
# Assay: as above
# How it was run: as §1
row,Binder,SPOT peptide array binding signal intensity
1,VQPTAAPATPPRHIS,≤ 0

# Molecular target: CaSla1-D1-D2
# Assay: as above
# How it was run: as §1
row,Binder,SPOT peptide array binding signal intensity
1,VQPTAAPATPPRHIS,≤ 0

# Molecular target: CaSla1-D3
# Assay: as above
# How it was run: as §1
row,Binder,SPOT peptide array binding signal intensity
1,VQPTAAPATPPRHIS,≤ 0

# Molecular target: ScAbp1
# Assay: as above
# How it was run: as §1
row,Binder,SPOT peptide array binding signal intensity
1,VQPTAAPATPPRHIS,≤ 0

# Molecular target: ScBbc1
# Assay: as above
# How it was run: as §1
row,Binder,SPOT peptide array binding signal intensity
1,VQPTAAPATPPRHIS,1.75

# Molecular target: ScBem1-D1
# Assay: as above
# How it was run: as §1
row,Binder,SPOT peptide array binding signal intensity
1,VQPTAAPATPPRHIS,≤ 0

# Molecular target: ScBzz1-D1
# Assay: as above
# How it was run: as §1
row,Binder,SPOT peptide array binding signal intensity
1,VQPTAAPATPPRHIS,≤ 0

# Molecular target: ScBzz1-D2
# Assay: as above
# How it was run: as §1
row,Binder,SPOT peptide array binding signal intensity
1,VQPTAAPATPPRHIS,≤ 0

# Molecular target: ScCyk3
# Assay: as above
# How it was run: as §1
row,Binder,SPOT peptide array binding signal intensity
1,VQPTAAPATPPRHIS,≤ 0

# Molecular target: ScFus1
# Assay: as above
# How it was run: as §1
row,Binder,SPOT peptide array binding signal intensity
1,VQPTAAPATPPRHIS,≤ 0

# Molecular target: ScHof1
# Assay: as above
# How it was run: as §1
row,Binder,SPOT peptide array binding signal intensity
1,VQPTAAPATPPRHIS,0.5

# Molecular target: ScHse1
# Assay: as above
# How it was run: as §1
row,Binder,SPOT peptide array binding signal intensity
1,VQPTAAPATPPRHIS,≤ 0

# Molecular target: ScLsb1
# Assay: as above
# How it was run: as §1
row,Binder,SPOT peptide array binding signal intensity
1,VQPTAAPATPPRHIS,14.5

# Molecular target: ScLsb2
# Assay: as above
# How it was run: as §1
row,Binder,SPOT peptide array binding signal intensity
1,VQPTAAPATPPRHIS,≤ 0

# Molecular target: ScLsb3
# Assay: as above
# How it was run: as §1
row,Binder,SPOT peptide array binding signal intensity
1,VQPTAAPATPPRHIS,6740

# Molecular target: ScLsb4
# Assay: as above
# How it was run: as §1
row,Binder,SPOT peptide array binding signal intensity
1,VQPTAAPATPPRHIS,1970

# Molecular target: ScMyo3
# Assay: as above
# How it was run: as §1
row,Binder,SPOT peptide array binding signal intensity
1,VQPTAAPATPPRHIS,≤ 0

# Molecular target: ScMyo5
# Assay: as above
# How it was run: as §1
row,Binder,SPOT peptide array binding signal intensity
1,VQPTAAPATPPRHIS,≤ 0

# Molecular target: ScNbp2
# Assay: as above
# How it was run: as §1
row,Binder,SPOT peptide array binding signal intensity
1,VQPTAAPATPPRHIS,≤ 0

# Molecular target: ScPex13
# Assay: as above
# How it was run: as §1
row,Binder,SPOT peptide array binding signal intensity
1,VQPTAAPATPPRHIS,4

# Molecular target: ScRvs167
# Assay: as above
# How it was run: as §1
row,Binder,SPOT peptide array binding signal intensity
1,VQPTAAPATPPRHIS,1040

# Molecular target: ScSho1
# Assay: as above
# How it was run: as §1
row,Binder,SPOT peptide array binding signal intensity
1,VQPTAAPATPPRHIS,4.75

# Molecular target: ScSla1-D1-D2
# Assay: as above
# How it was run: as §1
row,Binder,SPOT peptide array binding signal intensity
1,VQPTAAPATPPRHIS,≤ 0

# Molecular target: ScSla1-D3
# Assay: as above
# How it was run: as §1
row,Binder,SPOT peptide array binding signal intensity
1,VQPTAAPATPPRHIS,≤ 0

# Molecular target: SpAbp1-D1
# Assay: as above
# How it was run: as §1
row,Binder,SPOT peptide array binding signal intensity
1,VQPTAAPATPPRHIS,≤ 0

# Molecular target: SpBbc1
# Assay: as above
# How it was run: as §1
row,Binder,SPOT peptide array binding signal intensity
1,VQPTAAPATPPRHIS,≤ 0

# Molecular target: SpBzz1-D1
# Assay: as above
# How it was run: as §1
row,Binder,SPOT peptide array binding signal intensity
1,VQPTAAPATPPRHIS,≤ 0

# Molecular target: SpBzz1-D2
# Assay: as above
# How it was run: as §1
row,Binder,SPOT peptide array binding signal intensity
1,VQPTAAPATPPRHIS,≤ 0

# Molecular target: SpCyk3
# Assay: as above
# How it was run: as §1
row,Binder,SPOT peptide array binding signal intensity
1,VQPTAAPATPPRHIS,≤ 0

# Molecular target: SpHof1
# Assay: as above
# How it was run: as §1
row,Binder,SPOT peptide array binding signal intensity
1,VQPTAAPATPPRHIS,0.5

# Molecular target: SpHof1-2
# Assay: as above
# How it was run: as §1
row,Binder,SPOT peptide array binding signal intensity
1,VQPTAAPATPPRHIS,0.25

# Molecular target: SpHof1-3
# Assay: as above
# How it was run: as §1
row,Binder,SPOT peptide array binding signal intensity
1,VQPTAAPATPPRHIS,15

# Molecular target: SpHse1
# Assay: as above
# How it was run: as §1
row,Binder,SPOT peptide array binding signal intensity
1,VQPTAAPATPPRHIS,≤ 0

# Molecular target: SpLsb1
# Assay: as above
# How it was run: as §1
row,Binder,SPOT peptide array binding signal intensity
1,VQPTAAPATPPRHIS,2

# Molecular target: SpLsb4
# Assay: as above
# How it was run: as §1
row,Binder,SPOT peptide array binding signal intensity
1,VQPTAAPATPPRHIS,4010

# Molecular target: SpMyo1
# Assay: as above
# How it was run: as §1
row,Binder,SPOT peptide array binding signal intensity
1,VQPTAAPATPPRHIS,≤ 0

# Molecular target: SpNbp2
# Assay: as above
# How it was run: as §1
row,Binder,SPOT peptide array binding signal intensity
1,VQPTAAPATPPRHIS,≤ 0

# Molecular target: SpPex13
# Assay: as above
# How it was run: as §1
row,Binder,SPOT peptide array binding signal intensity
1,VQPTAAPATPPRHIS,≤ 0

# Molecular target: SpRvs167
# Assay: as above
# How it was run: as §1
row,Binder,SPOT peptide array binding signal intensity
1,VQPTAAPATPPRHIS,1620

# Molecular target: SpSla1-D1-D2
# Assay: as above
# How it was run: as §1
row,Binder,SPOT peptide array binding signal intensity
1,VQPTAAPATPPRHIS,0.5

# Molecular target: SpSla1-D3
# Assay: as above
# How it was run: as §1
row,Binder,SPOT peptide array binding signal intensity
1,VQPTAAPATPPRHIS,≤ 0
